In paper PMC8769072, “Proteome‐scale mapping of binding sites in the unstructured regions of the human proteome” (Molecular Systems Biology, 2022):

molecular target: YES1 90-152, P07947
Sequence (P07947 90-152): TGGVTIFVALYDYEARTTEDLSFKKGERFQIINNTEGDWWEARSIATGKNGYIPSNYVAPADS

Selected by phage display, active:
DKPLPVPPTLRDLPPP confidence 4
PQKEGERALPSIPKLA [PTK2, Q05397] confidence 3
RPLPSPAPPPPQLLEA [KIF26A, Q9ULI4] confidence 2
LPLPPLPGAGIPPPPP [FMN2, Q9NZ56] confidence 2
VDPSKHIRPVPSLPDV [VPS54, Q9P1Q0] confidence 2
AAPTLGHRTLPLLPSL [PRRT4, C9JH25] confidence 2
PTPSSPLPSVPVSVPA [PLEKHN1, Q494U1] confidence 3
FAGLPLPLPPTSQGLS [PROSER1, Q86XN7] confidence 3
TAGPGRPLPQRPMPDQ [ZFHX2, Q9C0A1] confidence 2
QPAVFPPSFRELPPPP [IFT52, Q9Y366] confidence 4
VKRTLPSPPPEEAHLP [BSN, Q9UPA5] confidence 3
NQQKALPPPPASIPPP [FMN1, Q68DA7] confidence 2
DMLPALLRPPEPLPTP [SLC39A5, Q6ZMH5] confidence 2
SERELPQPPPLLSPQN [SAMD11, Q96NU1] confidence 4
ELPLLPPPPSLPTIGA [SETD5, Q9C0A6] confidence 3
TFRWTSLTRELPPPPP [KMT2B, Q9UMN6] confidence 2
LQRTLPSVPPDTKLSK [TCF24, Q7RTU0] confidence 2
PGRGLPQLPSSAYSVD [ST5, P78524] confidence 4
AAVGVSKPLPSVPPSI [MADD, Q8WXG6] confidence 2
SSENPYATIRDLPSLP [PEAR1, Q5VY43] confidence 4
TLTDLPLLPGVPMAGD [LRRC46, Q96FV0] confidence 2
KDRPLPPAPLSPAPGP [MAP1A, P78559] confidence 3
QLGDLPPKPQLSDLPP [ASAP1, Q9ULH1] confidence 2
QPLPPAPTSVPPAAFP [PER1, O15534] confidence 2
LPPPPPPDRPYSVGAE confidence 4
MSGHTLPPLPVPGTNS [EPPK1, P58107] confidence 3
RLSLEGLPSLPSMHEY [IRS2, Q9Y4H2] confidence 3
DKTSSIQSRPLPSPPK [BCAR1, P56945] confidence 2
LLPPPPPGAPLPSLPF [SOBP, A7XYQ1] confidence 2
APTLPLPPPPGFPPLP [SETD1B, Q9UPS6] confidence 3
SRALPATPQLPSRSGV [WIPF1, O43516] confidence 3
QQQQQQLPALPPTPQQ [R3HDM2, Q9Y2K5] confidence 2
NLRALPLPPRPPATST [RNF223, E7ERA6] confidence 3
TSTLPPLPLPPLLPGD [CDK12, Q9NYV4] confidence 3
LPSAESLSRRPLPALP [EFS, O43281] confidence 3
PLPPPPPLPKIQPLEP [ZBTB21, Q9ULJ3] confidence 2
LPSLPLEPSLLSGVVQ [LRP10, Q7Z4F1] confidence 2
TVELEEKRFRTLPLVP [ELL3, Q9HB65] confidence 3
HSSRELPSRPDGVLHV [VWA5B2, Q8N398] confidence 3
TKTPPRDLPTIPGVTS [EIF4EBP1, Q13541] confidence 3

molecular target: YAP1 169-207, P46937
Sequence (P46937 169-207): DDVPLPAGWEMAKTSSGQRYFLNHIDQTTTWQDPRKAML

Selected by phage display, active:
EAPPPYSPIGDDVQLL [ARHGAP5, Q13017] confidence 3
SPSQYINEENLPVYPD [KNL1, Q8NG31] confidence 2
PPPSYAATIASKLAIH [KLF5, Q13887] confidence 3
HQQPPPYPLMHHQMPP [SMARCC1, Q92922] confidence 3
LQEQQQQQMHLQPPSY [TRERF1, Q96PN7] confidence 2
IAPPQYVTTSASNIVS [ARID2, Q68CP9] confidence 4
MPPPGYPHIPQALSTP [FOXJ3, Q9UPW0] confidence 4
PTMTPPPYLPGPNASP [FOXI1, Q12951] confidence 4
TPRSSVELPPYSGTVL [USP10, Q14694] confidence 2
APPPPGYHQNGVIRNQ [MYO1E, Q12965] confidence 3
AEFQPPYFPPPYPQPP [TFAP2E, Q6VUC0] confidence 2
IELLPSYSTATLIDEP [SLC34A2, O95436] confidence 3
AYPPSYPSAMSPTHHL [FNDC3B, Q53EP0] confidence 2
EYEKLPAYLATSPIPT [LPIN2, Q92539] confidence 3
GSPMVPSYETSVSPQA [PIKFYVE, Q9Y2I7] confidence 2
SLDALKVFDGIPPPYD [RPL13AP3, Q6NVV1] confidence 2
MGDLPPYPERPAQQPP [RSPH6A, Q9H0K4] confidence 2
QALPDYSLGPHYTSQK [CSRNP1, Q96S65] confidence 2
ASEVGSPPSYSEALLD [LDLRAD3, Q86YD5] confidence 3
SPQLPQYPGLQQAQTM [MED12L, Q86YW9] confidence 3
SPPAYHMHVFDRPYPL [CUEDC1, Q9NWM3] confidence 3
ESLPSYLESSRVNTPV [ANK3, Q12955] confidence 4
